Records with an inconclusive call do not appear. Active and inactive are the calls of the source. Unless noted, calls follow the shape of the dose curve; as a rule, active = well fitted curve in the direction sought with a large enough effect in the repeat runs; inconclusive = weak or mixed curves; inactive = no such curve, though single readings can be large; an effect the other way counts as inactive or inconclusive.
How the values were obtained:
[1] = molecular target: Retinoic acid receptor RXR-alpha (Homo sapiens) (UniProt P19793); test: qHTS assay to identify small molecule agonists of the RXR signaling pathway (AID 1159527; calls by dose curve; also: nearly all actives have a fitted effect of over 35% in size)
Summary of the method: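 Using 9-cis retinoic acid as the reference agonist, chemicals were tested in HEK 293T cells […] for 16 hr; substrate loading lasted 2 hr at room temperature.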

[2] = qHTS assay to identify small molecule antagonists of the retinoid acid receptor (RAR) signaling pathway - cell viability counter screen (AID 1159551); also: nearly all actives have a fitted effect of over 35% in size
Summary of the method: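 Cytotoxicity counter screen in C3RL4 cells: 6 h compound exposure with 1 uM retinol (final), viability from cellular ATP by luminescence.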

[3] = qHTS assay to identify small molecule antagonists of the estrogen related receptor (ERR) signaling pathway from Tox21 library - cell viability counter screen (AID 1224834); also: nearly all actives have a fitted effect of over 30% in size
Summary of the method: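 Cytotoxicity of test substances is gauged in the same ERR cells used for the antagonist screen, after 17.5 h of compound treatment at 37 C, by CellTiter-Fluor fluorescence measured after 30 min.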

[4] = molecular target: Luciferin 4-monooxygenase (Photinus pyralis) (UniProt P08659); test: qHTS assay to identify small molecule inhibitors of firefly luciferase (AID 1224835); also: series mostly up to about 120 µM; nearly all actives have a fitted effect of over 25% in size
Summary of the method: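 Inhibition of purified Photinus luciferase is measured by luminescence. Substrate levels (D-luciferin, ATP) sit at their KM values. Each compound is tested in a concentration series.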

[5] = qHTS assay to identify small molecule agonists of the constitutive androstane receptor (CAR) signaling pathway - cell viability counter screen (AID 1224836); also: series mostly up to about 92 µM; nearly all actives have a fitted effect of over 45% in size
Summary of the method: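 23 h treatment, 37 C, 5% CO2. Cell line: HepG2 stably expressing hCAR with a CYP2B6-2.2kb construct. Co-treatment: PK11195, 0.75 uM final. Read-out: CellTiter-Fluor fluorescence intensity.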

[6] = qHTS assay to identify small molecule antagonists of the estrogen related receptor signaling pathway with the pleiotropic PPARgamma coactivator (PGC) from Tox21 10K library - cell viability counter screen (AID 1224840; active = well fitted cell-killing curve with a large enough effect in the repeat runs, not every such curve was filed as active; also: nearly all actives have a fitted effect of over 40% in size)
Summary of the method: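 Step one, plate 2,000 PGC/ERR cells per well; step two, incubate 6 h at 37 C/5% CO2; step three, pin-transfer compounds; step four, incubate 17.5 h; step five, add CellTiter-Fluor and read fluorescence after 30 min.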

[7] = qHTS assay to identify small molecule antagonists of the estrogen related receptor signaling pathway with the pleiotropic PPARgamma coactivator (PGC) from Tox21 10K library (AID 1224841; call rule not given here; also: series mostly up to about 92 µM; actives are mostly falling curves and most rising ones were filed inactive; nearly all actives have a fitted effect of over 50% in size)
Summary of the method: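 Antagonism in this quantitative HTS is taken from loss of luciferase signal in PGC/ERR cells. Cells (2,000/well) are treated with compounds in DMSO after a 6 h settling period and read by One-Glo luminescence after 18 h.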

[8] = qHTS assay to identify small molecule agonists of the estrogen related receptor signaling pathway with the pleiotropic PPARgamma coactivator (PGC) from Tox21 10K library (AID 1224842); also: nearly all actives have a fitted effect of over 15% in size
Summary of the method: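 Luminescence from One-Glo (30 min, room temperature) measured after PGC/ERR cells had 18 h at 37 C with pinned compound (23 nL in DMSO). Cells had been seeded at 2,000 per well and pre-incubated 6 h.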

[9] = qHTS assay to identify small molecule antagonists of the retinoic acid receptor (RAR) signaling pathway (AID 1159552; also: nearly all actives have a fitted effect of over 50% in size)
Summary of the method: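 Test chemicals and DMSO controls were pin-transferred onto C3RL4 cells a day after seeding; retinol (1 uM final) followed at once. Luminescent reporter output was quantified after 6 hr of co-incubation and 30 min with detection reagent.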

[10] = qHTS assay to identify small molecule agonists of the retinoic acid receptor (RAR) signaling pathway (AID 1159553)
Summary of the method: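 Agonist activity was scored in C3RL4 cells bearing a retinoic acid response element luciferase construct. Cells were treated with compounds for 6 hr at 37 C, and luciferase signal was measured as luminescence.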

[11] = qHTS assay to identify small molecule antagonists of the constitutive androstane receptor (CAR) signaling pathway - cell viability counter screen (AID 1224837); also: series mostly up to about 92 µM; nearly all actives have a fitted effect of over 45% in size
Summary of the method: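 Multiplexed cytotoxicity read-out for the CAR antagonist screen: double-stable HepG2-CYP2B6-hCAR cells co-treated with 50 nM CITCO (final) and compound over 15 concentrations, incubated 23 hr, then assessed by CellTiter-Fluor fluorescence.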

[12] = molecular target: Nuclear receptor subfamily 1 group I member 3 (Homo sapiens) (UniProt Q14994); test: qHTS assay to identify small molecule antagonists of the constitutive androstane receptor (CAR) signaling pathway (AID 1224838); also: nearly all actives have a fitted effect of over 40% in size
Summary of the method: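 Compounds were titrated across 15 concentrations onto HepG2 cells double-stably expressing hCAR and a CYP2B6-2.2kb reporter, together with 50 nM CITCO (final). After 24 h at 37 C, luciferase activity was measured by luminescence.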

[13] = molecular target: Nuclear receptor subfamily 1 group I member 3 (Homo sapiens) (UniProt Q14994); test: qHTS assay to identify small molecule agonists of the constitutive androstane receptor (CAR) signaling pathway (AID 1224839);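 also: HepG2 cells stably carrying human CAR and a CYP2B6 luciferase reporter; series mostly up to about 92 µM; nearly all actives have a fitted effect of over 15% in size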
Summary of the method: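 Compounds tested at 15 concentrations on HepG2 cells stably harbouring hCAR and CYP2B6-2.2kb reporter constructs, co-treated with PK11195 (0.75 uM final), 24 h at 37 C; luminescent reporter signal quantified.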

[14] = qHTS assay to identify small molecule agonists of the RXR signaling pathway - cell viability counter screen (AID 1159529); also: series mostly up to about 77 µM; nearly all actives have a fitted effect of over 50% in size
Summary of the method: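 Compounds dissolved in DMSO were pinned onto HEK 293T cells carrying a beta-lactamase reporter under RXR-alpha control and incubated 16 hr. Cytotoxicity was then quantified by CellTiter-Glo luminescence.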

Measured: Potency

Chain of Nuclear receptor subfamily 1 group I member 3 (Homo sapiens) (Q14994 whole entry, looked up): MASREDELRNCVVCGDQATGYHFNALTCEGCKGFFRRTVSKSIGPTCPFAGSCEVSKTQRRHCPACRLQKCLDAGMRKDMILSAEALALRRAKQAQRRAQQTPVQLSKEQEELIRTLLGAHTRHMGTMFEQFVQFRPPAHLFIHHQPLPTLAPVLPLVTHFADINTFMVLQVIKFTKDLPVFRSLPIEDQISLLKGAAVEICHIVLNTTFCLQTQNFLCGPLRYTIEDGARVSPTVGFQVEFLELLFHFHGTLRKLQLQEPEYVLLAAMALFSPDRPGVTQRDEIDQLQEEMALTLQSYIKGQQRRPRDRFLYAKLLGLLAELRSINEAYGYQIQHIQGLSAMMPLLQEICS
Chain of Retinoic acid receptor RXR-alpha (Homo sapiens) (P19793 whole entry, looked up): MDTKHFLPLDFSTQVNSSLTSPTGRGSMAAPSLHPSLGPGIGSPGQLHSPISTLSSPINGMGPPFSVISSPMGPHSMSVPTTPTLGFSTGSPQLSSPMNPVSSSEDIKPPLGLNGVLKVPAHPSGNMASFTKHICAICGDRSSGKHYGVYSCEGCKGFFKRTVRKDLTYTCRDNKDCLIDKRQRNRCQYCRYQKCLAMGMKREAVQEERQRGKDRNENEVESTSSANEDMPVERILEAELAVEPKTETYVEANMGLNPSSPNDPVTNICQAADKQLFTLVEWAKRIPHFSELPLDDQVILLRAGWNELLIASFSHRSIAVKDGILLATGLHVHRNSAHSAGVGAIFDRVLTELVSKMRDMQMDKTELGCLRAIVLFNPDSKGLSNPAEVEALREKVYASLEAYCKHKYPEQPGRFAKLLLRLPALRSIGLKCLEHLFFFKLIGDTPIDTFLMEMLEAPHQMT
Chain of Luciferin 4-monooxygenase (Photinus pyralis) (P08659 whole entry, looked up): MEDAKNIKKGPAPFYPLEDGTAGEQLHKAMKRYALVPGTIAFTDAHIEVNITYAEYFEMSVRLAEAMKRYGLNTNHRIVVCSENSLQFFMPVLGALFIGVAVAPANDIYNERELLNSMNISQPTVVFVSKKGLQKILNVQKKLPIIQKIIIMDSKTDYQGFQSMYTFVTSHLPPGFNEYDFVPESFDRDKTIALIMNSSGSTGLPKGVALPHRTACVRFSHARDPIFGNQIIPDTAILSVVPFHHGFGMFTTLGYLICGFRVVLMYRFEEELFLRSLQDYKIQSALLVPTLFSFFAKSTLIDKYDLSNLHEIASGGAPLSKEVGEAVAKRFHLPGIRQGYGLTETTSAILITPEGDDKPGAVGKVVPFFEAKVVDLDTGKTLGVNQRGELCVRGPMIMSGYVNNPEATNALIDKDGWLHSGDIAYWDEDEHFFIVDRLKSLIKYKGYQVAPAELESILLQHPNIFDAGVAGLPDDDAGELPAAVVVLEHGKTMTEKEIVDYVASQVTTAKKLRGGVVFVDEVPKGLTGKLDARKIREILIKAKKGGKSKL

OCc1ccccn1
inactive: [1] | [2] | [3] | [4] | [5] | [6] | [7] | [8]

OCCCCCCO
not listed: [4] | [5] | [7] | [8] | [14]
inactive: all other assays above

CCCCc1ccc2cccc(S(=O)(=O)O)c2c1
not listed: [5] | [11] | [14]
inactive: all other assays above

N#CC1(O)CCCCC1
inactive: [1] | [14] | [4] | [5] | [13] | [6] | [7] | [8]

C=C(C)C(=O)NCCC[N+](C)(C)C
not listed: [7] | [8] | [9] | [10] | [14]
inactive: all other assays above

Cn1cnc2c(=O)[nH]c(N)nc21
inactive: [1] | [2] | [3] | [4] | [5] | [12] | [13] | [6]

CC1=CC(=O)CCC1
not listed: [7] | [8] | [14]
inactive: all other assays above

C(=C(c1ccccc1)c1ccccc1)c1ccccc1
inactive: [1] | [2] | [9] | [10] | [3] | [5] | [11] | [6]

CC(C)c1cccc(C(C)C)c1N
not listed: [14]
inactive: all other assays above

C#CC(O)CCCCC (centres undefined)
inactive: [1] | [2] | [3] | [5] | [11] | [12] | [13] | [6]

C[C@H](O)C(=O)Nc1c(I)c(C(=O)NC(CO)CO)c(I)c(C(=O)NC(CO)CO)c1I
inactive: [1] | [2] | [3] | [4] | [11] | [12] | [13] | [6]

Cc1ccccc1Br
not listed: [14]
inactive: all other assays above

From PubChem BioAssay (Tox21)
